Laboratory results from PubChem BioAssay.
Calls of active or inactive are those of the source.

Key:
[1] = system: Plasmodium falciparum Sir2 (PF13_0152, Sir2A); test: Plasmodium falciparum Sir2A binding compounds – biochemical, small-molecule microarray, 635 nm fluorescence, primary screen (AID 1098); settings: fluorescence 635 nm, higher = more signal;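 also: score merges spot fluorescence intensity with its signal-to-noise ratio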
[2] = probe aDKK1 binding to arrayed compounds – biochemical, biotinylated probe, 635/667 nm fluorescence, primary screen (AID 1099); settings: small-molecule microarray, higher = more signal;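 also: score merges 667nm spot fluorescence with signal to noise across triplicate slides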
[3] = probe aCHRDL2 binding to arrayed compounds – biochemical, biotinylated probe, 635/667 nm fluorescence, primary screen (AID 1100); settings: small-molecule microarray, higher = more signal
[4] = change in splice reporter luminescence, either direction, cell-based, HEK293, spliceosome inhibition project, primary screen (AID 1101); settings: HEK293 splicing luciferase reporter, 24 h, higher = more signal, called active from +8 up or from −8 down;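 also: HEK293 cells carrying a splicing-competent luciferase reporter gene; test concentration not given here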
[5] = biological target: Fibroblast growth factor 10 (Homo sapiens) (UniProt O15520); test: compounds binding fibroblast growth factor 10 – biochemical, small-molecule microarray, 635 nm fluorescence, primary screen (AID 1102); settings: FGF10 binding, fluorescence 635 nm, higher = more signal
Fibroblast growth factor 10 (Homo sapiens), sequence (O15520 whole entry, looked up): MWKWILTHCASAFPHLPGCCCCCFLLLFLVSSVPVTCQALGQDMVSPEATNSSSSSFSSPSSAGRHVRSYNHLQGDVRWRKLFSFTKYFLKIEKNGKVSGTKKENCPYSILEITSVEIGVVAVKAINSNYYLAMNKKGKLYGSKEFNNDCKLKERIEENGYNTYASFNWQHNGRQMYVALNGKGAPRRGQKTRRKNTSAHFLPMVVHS

[6] = system: glycogen synthase kinase-3 (GSK3A per assay name; protocol says GSK3B); test: compounds binding glycogen synthase kinase-3 – biochemical, small-molecule microarray, 635 nm fluorescence, GSK3A, primary screen (AID 1103); settings: fluorescence 635 nm, higher = more signal; also: the record names both GSK3A and GSK3B
[7] = biological target: Epidermal growth factor receptor (Homo sapiens) (UniProt P00533); test: compounds binding epidermal growth factor receptor – biochemical, small-molecule microarray, 635 nm fluorescence, primary screen (AID 1104); settings: EGFR binding, higher = more signal;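 also: score merges 667 nm emission intensity with spot signal to noise over triplicate slides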
Epidermal growth factor receptor (Homo sapiens), sequence (P00533 whole entry, looked up): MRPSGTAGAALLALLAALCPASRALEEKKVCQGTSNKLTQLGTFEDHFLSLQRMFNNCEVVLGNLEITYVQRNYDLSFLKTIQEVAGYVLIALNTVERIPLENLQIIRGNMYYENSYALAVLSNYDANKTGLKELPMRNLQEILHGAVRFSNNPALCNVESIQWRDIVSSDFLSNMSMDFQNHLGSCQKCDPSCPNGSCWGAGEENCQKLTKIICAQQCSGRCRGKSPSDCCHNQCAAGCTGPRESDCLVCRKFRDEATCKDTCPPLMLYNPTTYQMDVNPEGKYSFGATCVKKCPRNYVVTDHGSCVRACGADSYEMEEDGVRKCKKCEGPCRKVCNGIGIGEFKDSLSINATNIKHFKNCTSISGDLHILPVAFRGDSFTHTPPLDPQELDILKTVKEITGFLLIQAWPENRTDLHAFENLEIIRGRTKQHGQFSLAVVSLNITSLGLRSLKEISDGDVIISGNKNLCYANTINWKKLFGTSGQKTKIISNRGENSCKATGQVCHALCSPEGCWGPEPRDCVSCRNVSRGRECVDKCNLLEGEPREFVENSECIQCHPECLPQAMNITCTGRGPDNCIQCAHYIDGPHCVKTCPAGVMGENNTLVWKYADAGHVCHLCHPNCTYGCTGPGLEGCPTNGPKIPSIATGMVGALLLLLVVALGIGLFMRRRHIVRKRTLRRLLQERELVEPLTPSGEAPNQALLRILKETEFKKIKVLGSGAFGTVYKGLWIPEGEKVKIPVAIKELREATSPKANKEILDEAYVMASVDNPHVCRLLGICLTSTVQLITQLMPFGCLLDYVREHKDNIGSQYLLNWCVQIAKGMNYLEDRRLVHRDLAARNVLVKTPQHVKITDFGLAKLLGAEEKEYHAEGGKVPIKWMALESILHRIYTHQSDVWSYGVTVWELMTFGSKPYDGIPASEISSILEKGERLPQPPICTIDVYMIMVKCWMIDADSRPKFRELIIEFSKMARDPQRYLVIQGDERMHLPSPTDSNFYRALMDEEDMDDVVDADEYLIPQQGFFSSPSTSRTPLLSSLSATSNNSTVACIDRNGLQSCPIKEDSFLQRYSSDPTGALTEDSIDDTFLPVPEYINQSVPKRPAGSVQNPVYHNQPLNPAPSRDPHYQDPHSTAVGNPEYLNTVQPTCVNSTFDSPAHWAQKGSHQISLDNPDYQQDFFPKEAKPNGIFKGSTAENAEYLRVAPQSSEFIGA

[8] = biological target: Follistatin-related protein 3 (Homo sapiens) (UniProt O95633); test: compounds binding follistatin-related protein 3 – biochemical, small-molecule microarray, 635 nm fluorescence, primary screen (AID 1105); settings: FSTL3 binding, higher = more signal;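 also: score merges emission near 667 nm and signal to noise per printed spot across three slides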
Follistatin-related protein 3 (Homo sapiens), sequence (O95633 whole entry, looked up): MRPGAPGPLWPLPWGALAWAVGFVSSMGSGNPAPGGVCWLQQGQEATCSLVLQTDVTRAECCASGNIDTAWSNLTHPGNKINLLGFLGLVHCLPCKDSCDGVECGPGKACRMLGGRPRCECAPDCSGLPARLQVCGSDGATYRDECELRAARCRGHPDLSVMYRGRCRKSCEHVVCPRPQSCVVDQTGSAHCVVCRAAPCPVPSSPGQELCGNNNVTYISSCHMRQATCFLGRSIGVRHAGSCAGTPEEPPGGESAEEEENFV

[9] = biological target: Dickkopf-related protein 1 (Homo sapiens) (UniProt O94907); test: small molecules binding DKK1 protein – biochemical, small-molecule microarray, 635 nm fluorescence scan, primary screen (AID 1106); settings: higher = more signal;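 also: score merges emission near 667 nm with signal to noise over three replicate slides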
Dickkopf-related protein 1 (Homo sapiens), sequence (O94907 whole entry, looked up): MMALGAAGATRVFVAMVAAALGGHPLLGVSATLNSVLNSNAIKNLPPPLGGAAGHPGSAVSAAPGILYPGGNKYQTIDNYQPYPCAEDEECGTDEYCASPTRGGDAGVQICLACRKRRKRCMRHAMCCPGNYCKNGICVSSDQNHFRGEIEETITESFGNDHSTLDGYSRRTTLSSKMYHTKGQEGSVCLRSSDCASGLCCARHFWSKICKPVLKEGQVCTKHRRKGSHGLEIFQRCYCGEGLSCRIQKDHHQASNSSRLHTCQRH

[10] = system: Inhibin beta A chain (activin A); test: small molecules binding activin A – biochemical, small-molecule microarray, 635 nm fluorescence scan, primary screen (AID 1107); settings: INHBA, higher = more signal;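 also: mouse activin A protein probed at 4.33 µg/mL on printed slides; score merges bound-protein fluorescence near 667 nm with spot signal-to-noise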
[11] = system: Human papillomavirus type 1a protein E7 (residues 44-93); test: small molecules binding HPV E7 44-93 – biochemical, small-molecule microarray, residues 44-93, 635 nm fluorescence, primary screen (AID 1108); settings: fluorescence 635 nm, higher = more signal;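 also: E7 fragment applied at 1 µg/mL in TBST for 1 h at 4 C; score combines spot fluorescence with its signal to noise ratio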
[12] = hepatitis C replication reporter changes, two-sided – Huh7 cells, luciferase reporter, HCV replication inhibitor project, primary screen (AID 1109); settings: Huh7 HCV replicon luciferase reporter, 48 h; higher = more signal;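 also: huh7 hepatoma cells harbouring a luciferase neomycin HCV replicon reporter; luciferase luminescence as measure of HCV replicon replication; test concentration not given here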
[13] = biological target: Left-right determination factor 2 (Homo sapiens) (UniProt O00292); test: small molecules binding LEFTY2 protein – biochemical, small-molecule microarray, 635 nm fluorescence scan, primary screen (AID 1110); settings: higher = more signal
Left-right determination factor 2 (Homo sapiens), sequence (O00292 whole entry, looked up): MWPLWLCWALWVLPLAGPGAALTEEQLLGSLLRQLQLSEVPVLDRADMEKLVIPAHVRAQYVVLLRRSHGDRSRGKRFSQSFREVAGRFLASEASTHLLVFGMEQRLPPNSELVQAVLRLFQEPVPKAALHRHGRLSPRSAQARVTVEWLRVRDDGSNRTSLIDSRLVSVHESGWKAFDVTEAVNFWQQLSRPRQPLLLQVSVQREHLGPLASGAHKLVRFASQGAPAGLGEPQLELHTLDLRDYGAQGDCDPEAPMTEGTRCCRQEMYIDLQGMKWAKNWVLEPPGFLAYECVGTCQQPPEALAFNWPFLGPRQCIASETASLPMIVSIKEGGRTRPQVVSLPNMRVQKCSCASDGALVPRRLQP

[14] = biological target: Calmodulin-1 (Homo sapiens) (UniProt P0DP23); test: small molecules binding calmodulin-1 with EGTA – biochemical, small-molecule microarray, Cy5-labelled CALM1, profiling panel (AID 1111); settings: Cy5-CALM1 binding fluorescence, higher = more signal;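 also: labelled calmodulin applied in Tris saline Tween buffer holding calcium plus EGTA and DTT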
[15] = biological target: Calmodulin-1 (Homo sapiens) (UniProt P0DP23); test: small molecules binding Ca-loaded calmodulin-1 – biochemical, small-molecule microarray, Cy5-labelled CALM1, plus calcium, artefact control for SMM control-protein annotation, profiling panel (AID 1112); settings: Cy5-CALM1 binding fluorescence, higher = more signal;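 also: score merges spot fluorescence with signal to noise from triplicate slides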
[16] = probe aWnt5a binding to arrayed compounds – biochemical, biotinylated probe, 635/667 nm fluorescence, primary screen (AID 1113); settings: small-molecule microarray, higher = more signal;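 also: score merges 667 nm fluorescence intensity with signal-to-noise per printed feature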
[17] = probe aShh binding to arrayed compounds – biochemical, biotinylated probe, 635/667 nm fluorescence, primary screen (AID 1114); settings: small-molecule microarray, higher = more signal;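 also: probe is biotin-labelled aShh protein from a stem cell growth factor screen; measures binding of labelled protein to compounds printed on the slide; score merges feature fluorescence at 667 nm with signal-to-noise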
[18] = probe aNog binding to arrayed compounds – biochemical, biotinylated probe, 635/667 nm fluorescence, primary screen (AID 1115); settings: small-molecule microarray, higher = more signal;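 also: probe is biotinylated aNog protein used at 0.15 µg/mL for 1 h at 4 C; z-score combines 667 nm fluorescence of each spot with its signal to noise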
[19] = biological target: Torsin-1A-interacting protein 1 (Homo sapiens) (UniProt Q5JTV8); test: compound microarray binding of lysate hLAP1 – cell lysate, small-molecule microarray, COS7 lysate, 635/667 nm fluorescence, primary screen (AID 1116); settings: 635 nm fluorescence, higher = more signal
Torsin-1A-interacting protein 1 (Homo sapiens), sequence (Q5JTV8 whole entry, looked up): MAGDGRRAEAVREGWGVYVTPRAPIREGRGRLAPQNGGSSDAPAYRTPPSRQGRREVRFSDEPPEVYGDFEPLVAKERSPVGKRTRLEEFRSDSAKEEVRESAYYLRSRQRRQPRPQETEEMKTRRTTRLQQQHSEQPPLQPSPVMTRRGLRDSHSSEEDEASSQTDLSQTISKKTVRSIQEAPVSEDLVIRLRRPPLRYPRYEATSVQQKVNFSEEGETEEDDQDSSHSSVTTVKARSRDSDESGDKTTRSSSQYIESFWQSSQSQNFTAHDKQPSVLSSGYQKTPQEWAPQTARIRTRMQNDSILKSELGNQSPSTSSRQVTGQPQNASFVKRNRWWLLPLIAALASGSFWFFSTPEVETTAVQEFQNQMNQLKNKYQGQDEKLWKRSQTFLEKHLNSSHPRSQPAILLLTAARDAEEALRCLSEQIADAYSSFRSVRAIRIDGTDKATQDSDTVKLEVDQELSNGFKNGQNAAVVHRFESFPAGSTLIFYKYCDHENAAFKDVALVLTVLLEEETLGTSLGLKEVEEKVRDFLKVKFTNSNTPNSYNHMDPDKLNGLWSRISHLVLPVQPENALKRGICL

[20] = biological target: Alpha-bungarotoxin (Bungarus multicinctus) (UniProt P60615); test: compounds binding labelled alpha-BTX control protein – biochemical, small-molecule microarray, Alexa647 label, 635/667 nm fluorescence, artefact control for SMM control protein annotation, profiling panel (AID 1117); settings: alpha-BTX-A647 binding fluorescence, higher = more signal
Alpha-bungarotoxin (Bungarus multicinctus), sequence (P60615 whole entry, looked up): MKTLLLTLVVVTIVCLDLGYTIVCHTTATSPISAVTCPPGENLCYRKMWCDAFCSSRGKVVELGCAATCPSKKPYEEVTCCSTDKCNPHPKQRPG

SMILES | composite z-score [1] | composite z-score [2] | composite z-score [3] | z-score [4] | composite z-score [5] | composite z-score [6] | composite z-score [7] | composite z-score [8] | composite z-score [9] | composite z-score [10] | composite z-score [11] | z-score [12] | composite z-score [13] | composite z-score [14] | composite z-score [15] | composite z-score [16] | composite z-score [17] | composite z-score [18] | composite z-score [19] | composite z-score [20]
COc1ccc([Si](C)(C)[C@@H]2[C@@H](CC(=O)N3CCC[C@H]3CO)O[C@]3(C(=O)N(Cc4cccc(N5CCCCC5=O)c4)c4ccccc43)[C@H]2C)cc1 | 1.29 | -0.246 | -0.115 | 0.238 (inactive) | 0.32 | 0.523 | 0.0941 | 0.747 | 0.414 | 0.27 | 0.845 | -2.57 | 0.415 | 0.336 | 0.0654 | -0.148 | 0.0723 | 0.21 | 0.191 | 1.22
CC(C)(C)N1CC=CC23O[C@@H]4/C=C\CCCOC(=O)C4[C@H]2C(=O)N(CCCO)[C@@H]3C1=O (stereo not given in full) | 1.18 | -0.396 | -0.006 | 0.539 (inactive) | -0.795 | -0.416 | -1.33 | -0.996 | -1.07 | 0.076 | -0.751 | 0.0578 | 0.178 | -0.71 | -0.275 | -0.172 | -0.0192 | 0.185 | -1.37 | -1.62
O=C1O[C@@H](c2ccccc2)[C@@H](c2ccccc2)N2[C@@H](c3ccc(OCCO)cc3)[C@]3(C(=O)Nc4ccc(C#CCCO)cc43)[C@@H](C(=O)O)[C@H]12 | 1.81 | 0.416 | 1.17 | 0.362 (inactive) | 1.41 | 0.746 | 0.702 | 0.988 | 0.151 | 1.34 | 1.08 | -0.22 | 0.687 | 2.03 | 0.408 | 0.663 | 0.582 | 2.45 | 1.99 | 1.95
C=CCOC(=O)[C@H]1[C@@H]2C(=O)O[C@@H](c3ccccc3)[C@@H](c3ccccc3)N2[C@@H](c2ccc(OCCOC(=O)[C@@H]3C[C@@H]4C(=O)N[C@@H](CCCCNC(C)=O)C(=O)N4[C@@H]3c3cccc(OCCO)c3)cc2)[C@]12C(=O)Nc1ccccc12 | 1.43 | 0.171 | 0.042 | 0.736 (inactive) | 0.794 | 1.32 | 0.793 | 0.726 | 0.698 | 0.239 | 0.843 | -1.48 | 0.781 | 0.258 | 0.121 | -0.124 | 0.147 | 0.254 | 0.439 | -0.0506
CCOC(=O)C1=CC[C@@H](c2ccc(OC)cc2)N(S(=O)(=O)c2ccc(C)cc2)[C@H]1CC | 0.469 | 0.607 | 0.88 | -1.27 (inactive) | 0.996 | 0.811 | 0.233 | 1.1 | 0.106 | 0.372 | 1.18 | -2.44 | 0.349 | 1.84 | 0.436 | 0.0438 | -0.221 | 1.48 | 0.482 | 1
CC1CC/C=C\[C@H]2OC34C=CCN(Cc5ccccc5)C(=O)[C@H]3N(CCCCCCO)C(=O)[C@@H]4C2C(=O)O1 (stereo not given in full) | 0.954 | -0.0995 | 0.705 | 0.0368 (inactive) | -0.965 | -0.587 | -1.28 | -1.01 | -1.49 | 0.0203 | -0.504 | -0.117 | -1.26 | 0.284 | 0.636 | -0.12 | -0.0146 | -0.0007 | 2.32 | -1.2
O=C1C2C=CC(C(O)c3cccs3)N(Nc3ccc([N+](=O)[O-])cc3)C2C(=O)N1c1ccccc1 (stereo not given) | 0.672 | 0.352 | 0.25 | 1.15 (inactive) | 0.534 | 0.684 | 0.346 | 0.393 | 0.21 | 0.796 | 0.759 | -0.6 | 0.318 | 0.439 | 0.123 | -0.0179 | 0.0684 | 0.668 | 1.01 | 0.69
CC1CC/C=C\[C@H]2OC34C=CCN(Cn5nnc6ccccc65)C(=O)[C@H]3N(CCCCCCO)C(=O)[C@@H]4C2C(=O)O1 (stereo not given in full) | 0.765 | -0.252 | 0.794 | 0.468 (inactive) | -0.835 | -0.759 | -0.951 | -1.23 | -1.36 | -0.306 | -0.0257 | 0.0151 | -1.7 | 0.259 | 0.659 | -0.232 | -0.0709 | 0.0021 | 0.145 | -0.551
COc1ccc([Si](C)(C)[C@@H]2[C@@H](CC(=O)N(CCO)Cc3ccccc3)O[C@]3(C(=O)N(Cc4ccc(N5C(=O)c6cccc7cccc5c67)cc4)c4ccccc43)[C@H]2C)cc1 | 1.17 | -0.0669 | 0.0161 | -1.33 (inactive) | 0.404 | 0.01 | 0.317 | 0.12 | 0.283 | 0.516 | 0.749 | -4.47 | 0.495 | 0.553 | 0.822 | -0.124 | 0.0725 | 0.189 | 0.762 | 2.24
CCOC(=O)C1=C[C@@H](C(C)(C)C)N(S(=O)(=O)c2ccc(C)cc2)[C@H]1c1ccc(C#N)cc1 | 0.895 | 0.328 | 0.113 | -0.385 (inactive) | 0.933 | 1.11 | 0.658 | 1.09 | 0.512 | 0.712 | 1.41 | -2.04 | 0.282 | 1.37 | 0.226 | 0.055 | -0.154 | 0.618 | 0.918 | 1.09
COC(=O)C(CC#Cc1ccc2c(c1)[C@]1(C(=O)N2)[C@H](C(=O)NC[C@H](O)c2ccccc2)[C@H]2C(=O)O[C@H](c3ccccc3)[C@H](c3ccccc3)N2[C@@H]1c1ccccc1OCCO)C(=O)OC | 1.19 | 0.138 | 0.141 | 0.163 (inactive) | 1.22 | 1.19 | 0.308 | 0.866 | 0.502 | 0.205 | 1.45 | -1.92 | 0.441 | 0.413 | -0.0643 | -0.1 | -0.167 | 0.149 | 1.67 | 1.61
